In the library only some 10% were active in any assay of this set; here they are far more common.
Luciferase inh: inhibitors of firefly (Photinus pyralis) luciferase; purified P. pyralis luciferase, luminescence, biochemical; Potency, µM (doses to about 115 µM), usual class: inhibitors; hit rate 2.5% among 76,000; note: nearly all actives have a fitted effect of over 65% in size
Target sequence (P08659 whole entry, looked up): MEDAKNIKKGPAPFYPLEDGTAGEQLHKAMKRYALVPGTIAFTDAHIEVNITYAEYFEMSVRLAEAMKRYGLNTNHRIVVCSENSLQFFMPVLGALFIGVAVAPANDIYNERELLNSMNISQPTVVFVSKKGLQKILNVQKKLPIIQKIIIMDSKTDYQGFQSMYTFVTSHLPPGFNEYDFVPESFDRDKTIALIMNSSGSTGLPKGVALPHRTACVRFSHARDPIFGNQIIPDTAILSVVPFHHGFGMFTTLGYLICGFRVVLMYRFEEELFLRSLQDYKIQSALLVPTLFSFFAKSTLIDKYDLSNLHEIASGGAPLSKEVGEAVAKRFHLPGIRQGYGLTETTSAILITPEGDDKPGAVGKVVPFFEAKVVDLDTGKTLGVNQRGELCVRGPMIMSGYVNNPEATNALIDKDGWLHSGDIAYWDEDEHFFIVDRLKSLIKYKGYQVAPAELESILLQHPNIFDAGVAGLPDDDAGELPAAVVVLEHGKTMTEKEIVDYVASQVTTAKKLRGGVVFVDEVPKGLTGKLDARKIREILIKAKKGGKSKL
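FLuc 10nM, D-luciferin 10uM, ATP 10uM, Mg acetate 10mM, Tris acetate pH 7.5, Tween/BSA; cpd qHTS; enzyme added last; CCD luminescence.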
NIH3T3 tox: cytotoxic compounds in NIH 3T3 cells | Potency, µM (top dose mostly 96.7 µM), for inactives: at the highest dose activity change, negative = cytotoxicity, hits mostly inhibitors | NIH 3T3 viability, CellTiter-Glo ATP luminescence, 48-72 h | AID 1345082 | hit rate 4.3% among 94,000; note: nearly all actives have a fitted effect of over 55% in size
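Luminescent ATP readout (CellTiter-Glo, 10 min RT) after 48 or 72 hr compound exposure of NIH 3T3 cells seeded at 400 cells/well in 1536-well format; quantitative HTS.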
HEK cytotox: cytotoxic compounds in HEK 293 cells. hit rate 6.6% among 94,000. Potency, µM (highest dose often 115 µM), for inactives: at the highest dose activity change, negative = cytotoxicity, hits mostly inhibitors. AID 1345083. HEK 293 viability, ATP luminescence (CellTiter-Glo), 48-72 h; note: nearly all actives have a fitted effect of over 60% in size
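CellTiter-Glo luminescence (cellular ATP) was read after 48 or 72 hr of compound exposure at 37 degree Celsius. Cells were HEK 293 plated at 250 cells/well.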
hNpr1 antagonist: human Npr1 receptor antagonism; P16066; HEK293 hNpr1 GloSensor cGMP, ANP-stimulated luminescence; Potency, µM (highest dose often 46.3 µM), inactives show at the highest dose activity change, negative = inhibition, most hits filed as inhibitors; hit rate 1.6% among 76,000; calls by dose curve; note: nearly all actives have a fitted effect of over 60% in size
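Compound pre-incubated 30 min at room temperature on GloSensor-loaded HEK293 cells stably carrying hNpr1 and the pGS-40F cGMP biosensor. Stimulation uses hNppA at 0.1 nM final; luminescence is taken at baseline and 20 min post-agonist.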
GPT2 inh: blocks human glutamate pyruvate transaminase 2; Q8TD30; Recombinant GPT2, coupled pyruvate oxidase/HRP Amplex Red fluorescence; Potency, µM (top dose mostly 57.7 µM), without a hit: at the highest dose activity change, negative = inhibition, usual class: inhibitors; hit rate 0.25% among 100,000; AID 1671188; note: nearly all actives have a fitted effect of over 60% in size
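Inhibition is scored from Amplex Red fluorescence generated when pyruvate oxidase and HRP act on pyruvate released by GPT2. Reactions contain 10ng/uL enzyme, 250uM a-KG and 2mM L-alanine and run 30 min at room temperature.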
An asterisk follows results filed as active; i = inactive; ? = inconclusive; · = no result shown; [ ] = remark or other dose. Unless noted, calls come from the whole dose curve; as a rule, active = well fitted curve in the direction sought with a large enough effect; inconclusive = small, poorly fitted or top-dose-only effect, or another doubt; inactive = no such curve, though single readings can be large; an effect the other way counts as inactive or inconclusive. % is set by controls: 0 for no effect and ±100 for the full control effect; potency is the fitted concentration of half-maximal effect.

SMILES	Luciferase inh	NIH3T3 tox	HEK cytotox	hNpr1 antagonist	GPT2 inh
Cc1ccc(S(=O)(=O)NC[C@H]2C[C@@H]3CCN2C[C@@H]3CN2CCCCC2)cc1	i	-22.7%[174 µM]	?	4.4%[70.6 µM]	1.9%[88.5 µM]
COc1cc2c(cc1OCc1ccccc1)N([S+](=O)([O-])c1cccc(C)c1)CC21CCN(C)CC1	i	22.4µM*	28.2µM*	-1.8%	-1.2%
CC1CCN(C[C@H]2CN3CC[C@H]2C[C@@H]3CNC(=O)c2ccc(C(F)(F)F)cc2)CC1	i	?	?	1.4%[70.6 µM]	-8.5%[88.5 µM]
CCOC(=O)[C@@H]1[C@H]2c3ccccc3N(CCOC)C(=O)[C@H]2N(C(=O)C2CCC2)[C@@H]1c1ccccc1	·	?	50.1µM*	·	·
COc1ccc2c(c1)C1(CCN(S(=O)(=O)c3ccc(Cl)cc3)C1)C(=O)N2C (configuration not stated)	i	-28.6%	50.1µM*	-13.7%	-16.4%
COc1ccccc1-c1cc([C@H]2CN3CC[C@H]2C[C@@H]3COC(=O)Nc2ccc(C(C)(C)C)cc2)n(C)n1	i	22.4µM*	25.1µM*	-1.8%	-1.8%
O=C(c1ccc(F)cc1)N1C[C@@H]2C[C@H](C1)c1c(-c3ccc(Cl)cc3)ccc(=O)n1C2	i	i	-7.3%[172 µM]	-1.4%[70.6 µM]	1.1%[88.5 µM]
COc1cc2c(cc1Oc1ccccc1)NC(=O)C21CCN(Cc2ccccc2)CC1	i	28.2µM*	28.2µM*	?	?
COc1cc2c(cc1OCC1CC1)NC(=O)C21CCN(c2ccnc(C)n2)CC1	i	?	79.4µM*	-6.7%[70.6 µM]	1.8%[88.5 µM]
O=C(NC[C@H]1C[C@@H]2CCN1C[C@@H]2CN1CCC(Cc2ccccc2)CC1)c1ccc(C(F)(F)F)cc1	i	?	79.4µM*	1.0%	-16.1%
CNC(=O)Oc1cccc2ccccc12	·	·	·	·	8.91µM*
COc1ccccc1-c1cc([C@H]2CN3CC[C@H]2C[C@@H]3COC(=O)Nc2ccc(C(C)C)cc2)n(C)n1	i	22.4µM*	28.2µM*	-1.0%	2.7%
Cc1cc(C(=O)N2[C@H]3CC[C@@H]2c2cnc(-c4ccccc4)nc2C3)nn1C	i	?	?	-15.9%	1.8%
C=C[C@H]1CN2CC[C@H]1C[C@@H]2CNCc1cccc(C#N)c1	i	-1.0%[230 µM]	3.3%[230 µM]	0.1%[70.6 µM]	-3.6%[88.5 µM]
COc1cc2c(cc1OC1CCCC1)NC(=O)C21CCN(C(=O)c2cccc(O)c2)CC1	i	?	79.4µM*	-22.1%[70.6 µM]	-4.5%[88.5 µM]
Cn1nc(-c2ccccc2)cc1[C@H]1CN2CC[C@H]1C[C@@H]2CNC(=O)NCc1ccccc1	i	100µM*	?	-1.6%[70.6 µM]	i
Cc1ccc(S(=O)(=O)NC[C@H]2C[C@@H]3CCN2C[C@@H]3CN2CCc3ccccc32)cc1	i	44.7µM*	28.2µM*	-8.7%[70.6 µM]	?
Cc1ncc2c(n1)C[C@@H]1CC[C@H]2N1S(=O)(=O)c1ccccc1	i	-3.5%	-0.7%	0.8%	i
CN1CCN(C(=O)Cc2c[nH]c3ncc(-c4ccsc4)cc23)CC1	?	89.1µM*	-10.0%[172 µM]	6.8%[70.6 µM]	i
Cc1ccccc1-c1cnc2[nH]cc(CC(=O)N3CCN(C)CC3)c2c1	i	?	?	1.7%[70.6 µM]	0.9%[88.5 µM]
CN1CCN(C(=O)Cc2c[nH]c3ncc(-c4ccc(F)c(Cl)c4)cc23)CC1	i	28.2µM*	79.4µM*	-15.8%[70.6 µM]	1.3%[88.5 µM]
CC[C@H]1CN2CC[C@H]1C[C@@H]2CNCc1ccc2c(c1)OCO2	i	-21.3%[174 µM]	?	14.2%[70.6 µM]	3.2%[88.5 µM]
CCCS(=O)(=O)NC[C@H]1C[C@@H]2CCN1C[C@@H]2c1cc(-c2cccs2)nn1C	i	?	-8.1%[172 µM]	1.9%[70.6 µM]	i
CC(=O)OC[C@]12[C@H](OC(C)=O)C(=O)[C@@H]3[C@@H](O)[C@@]14O[C@@]3(C)COC(=O)c1cccnc1[C@@H](C)[C@H](C)C(=O)O[C@@H]([C@H](OC(C)=O)[C@@H]2OC(C)=O)[C@]4(C)O	·	·	·	·	-0.3%[17.1 µM]
COc1cc2c(cc1OCc1ccccc1)NC(=O)C21CCN(Cc2ccncc2)CC1	i	?	?	?	1.4%[88.5 µM]
SMILES	Luciferase inh	NIH3T3 tox	HEK cytotox	hNpr1 antagonist	GPT2 inh
COc1cncc(CN2CCC3(CC2)C(=O)Nc2cc(Oc4ccccc4)c(OC)cc23)c1	i	?	35.5µM*	-26.5%	-1.1%
COc1cc2c(cc1CCc1ccccc1)N(C(=O)c1c[nH]c3ccccc13)CC21CCN(C(C)=O)CC1	i	22.4µM*	25.1µM*	-19.0%	-11.9%
Cc1ccsc1C(=O)N1CCC2(CC1)NCc1ccccc1-n1ccnc12	i	28.2µM*	-16.7%	-9.0%	i
C#C[C@H]1CN2CC[C@H]1C[C@@H]2CNC(=O)Nc1cccc(C#N)c1	i	-9.5%[174 µM]	-9.5%[172 µM]	0.4%[70.6 µM]	0.0%[88.5 µM]
Cc1cc(CN2CCC3(CC(C(C)C)=NO3)C2)no1 (configuration not stated)	·	i	i	·	3.6%[88.5 µM]
CN1CCN(C(=O)Cc2c[nH]c3ncc(-c4cccc(O)c4)cc23)CC1	?	89.1µM*	-7.0%[172 µM]	3.9%[70.6 µM]	i
Cn1nc(C2CCCC2)cc1[C@H]1CN2CC[C@H]1C[C@@H]2CNS(=O)(=O)c1ccccc1	i	112µM*	100µM*	0.1%[70.6 µM]	-6.0%[88.5 µM]
CC(C)CN1Cc2ccccc2-n2ccnc2C12CCN(C(=O)c1ccccc1F)CC2	i	-6.7%	-27.4%	3.4%	i
CC(C)NC(=O)NC[C@H]1C[C@@H]2CCN1C[C@@H]2c1cc(-c2cccs2)nn1C	i	-27.2%[174 µM]	-14.9%[172 µM]	1.3%[70.6 µM]	-4.2%[88.5 µM]
COc1ccc(C2(C(=O)N3[C@H]4CC[C@@H]3c3cnc(C)nc3C4)CCCCC2)cc1	i	-14.5%	-1.8%	2.5%	1.1%
Cn1nc(-c2ccccc2)cc1[C@H]1CN2CC[C@H]1C[C@@H]2CNC(=O)Nc1cccc(C#N)c1	i	-21.0%	-27.7%	4.7%	-5.7%
C#C[C@H]1CN2CC[C@H]1C[C@@H]2CNCc1cccc(Cl)c1	i	?	126µM*	-4.5%[70.6 µM]	-3.3%[88.5 µM]
CCc1cnc(N2CCC3(CC2)C(=O)Nc2cc(OCC4CC4)c(OC)cc23)nc1	i	100µM*	112µM*	6.5%[70.6 µM]	3.6%[88.5 µM]
Cn1cc(-c2cnc3[nH]cc(CC(=O)N4CCN(Cc5ccccc5)CC4)c3c2)cn1	?	39.8µM*	?	-7.8%[70.6 µM]	-3.9%[88.5 µM]
Cn1nc(C2CCCC2)cc1[C@H]1CN2CC[C@H]1C[C@@H]2CNC(=O)Nc1ccccc1	i	?	100µM*	5.7%[70.6 µM]	-3.6%[88.5 µM]

Bioassay records deposited in PubChem by National Center for Advancing Translational Sciences (NCATS).
